According to PubChem BioAssay (Tox21):
Records with an inconclusive call do not appear. Active and inactive are the calls of the source. Unless noted, the call rests on the fitted dose curve; in most records, active means well fitted curve in the direction sought with a large enough effect in the repeat runs; inconclusive means weak or mixed curves; inactive means no such curve, though single readings can be large; an effect the other way counts as inactive or inconclusive.

What was measured:
[1] = qHTS assay to identify small molecule phospholipidosis (PLD) inducers (AID 1259344; active means well fitted curve in the direction sought with a large enough effect; an effect the other way counts as inactive or inconclusive)
Outline: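 Cells (HepG2, 900 per well) attach for 4 h, receive LipidTOX Red and compound together, incubate 24 h at 37 C, are fixed 30 min with paraformaldehyde/Hoechst, then imaged at one site per well.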

[2] = qHTS RealTime-Glo MT Cell Viability Assay in HEK293 cells - 8 hour (AID 1224887); further: nearly all actives have a fitted effect of over 50% in size; further: potency means the concentration at half of the fitted maximal effect
Outline: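 HEK293 + NanoLuc + prosubstrate, 600 cells/well; 5 h, 37 C/5% CO2; compound 23 nL in DMSO by pintool; 37 C; luminescence read at 0, 8, 16, 24, 32 and 40 h time points.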

[3] = A CellTox Green Cytotoxicity Assay to monitor cytotoxicity in HEK293 cells - 16 hour (AID 1224888); further: nearly all actives have a fitted effect of over 35% in size
Outline: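 Tox21 screen in HEK293: membrane-impermeant cyanine dye fluoresces on binding dead-cell DNA; compound pinned 5 h post-seeding, plates held at 37 C, signal read repeatedly through 40 h.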

[4] = qHTS RealTime-Glo MT Cell Viability Assay in HepG2 cells - 0 hour (AID 1224889); further: nearly all actives have a fitted effect of over 50% in size
Outline: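 Cells + NanoLuc/prosubstrate dispensed (600 cells/well) → 5 h at 37 C/5% CO2 → compounds in DMSO transferred → 40 h incubation at 37 C, luminescence read at 0, 8, 16, 24, 32, 40 h.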

[5] = A CellTox Green Cytotoxicity Assay to monitor cytotoxicity in HepG2 cells - 8 hour (AID 1224890); further: nearly all actives have a fitted effect of over 45% in size
Outline: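 Measurements at 0, 8, 16, 24, 32 and 40 h of treatment captured CellTox Green fluorescence in HepG2 cells that had been co-plated with reagent and preincubated 5 h at 37 C/5% CO2.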

[6] = target: Estrogen receptor (Homo sapiens) (UniProt P03372); assay: qHTS assay to identify small molecule antagonists of the estrogen receptor alpha (ER-alpha) signaling pathway using the BG1 cell line in the presence of 0.1 nM 17-beta-estradiol (AID 1259244); further: nearly all actives have a fitted effect of over 50% in size; further: potency means the concentration at half of the fitted maximal effect
Outline: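 Compounds were tested against 0.1 nM (final) 17beta-estradiol in VM7Luc4E2 cells, which express full-length ER-alpha and an ERE-luciferase reporter; luminescence was recorded following 22 h exposure.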

[7] = qHTS assay to identify small molecule HDAC inhibitors (AID 1259364); further: potency means the concentration at half of the fitted maximal effect;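 further: wild-type HCT-116 cells with endogenous class I/II HDAC activity; nearly all actives have a fitted effect of over 45% in size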
Outline: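 Screening used wild-type human colon HCT-116 cells incubated overnight, dosed with compounds for 2 hours, and assayed with a homogeneous luminogenic HDAC I/II reagent for 30 minutes at room temperature.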

[8] = qHTS assay to identify small molecule HDAC inhibitors - cell viability counter screen (AID 1259365); further: nearly all actives have a fitted effect of over 50% in size; further: potency means the concentration at half of the fitted maximal effect
Outline: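 Viability readout: CellTiter-Glo luminescence. Wild-type HCT-116 cells, 2hr compound treatment following overnight attachment at 37 C.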

[9] = qHTS assay to identify small molecule agonists of the sonic hedgehog signaling (Shh) pathway - cell viability counter screen (AID 1259366); further: nearly all actives have a fitted effect of over 50% in size; further: potency means the concentration at half of the fitted maximal effect
Outline: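 Viability measured fluorometrically (CellTiter-Fluor, 1hr, 37C) in 3T3 Gli1-Luc reporter cells after 23hr compound exposure within a 24hr incubation at 37C/5% CO2.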

[10] = qHTS assay to identify small molecule agonists of the sonic hedgehog signaling (Shh) pathway (AID 1259368; calls by dose curve;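 further: NIH/3T3-derived 3T3Gli1-Luc cells carrying a stable Gli1-driven firefly luciferase reporter; series mostly up to about 92 µM; nearly all actives have a fitted effect of over 15% in size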)
Outline: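 Hedgehog pathway agonism scored by increased firefly luciferase luminescence in 3T3Gli1-Luc cells treated 24 hr at 37 C; detection used a 30 min room-temperature reagent incubation.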

[11] = qHTS assay to identify small molecule antagonists of the sonic hedgehog signaling (Shh) pathway (AID 1259369; calls by dose curve; further: nearly all actives have a fitted effect of over 45% in size; further: potency means the concentration at half of the fitted maximal effect)
Outline: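 NIH/3T3 stable Gli1-Luc clone, 2,000 cells/well, 4hr settle; cpd + conditioned medium 24hr; Luc reagent 30min RT; luminescence.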

[12] = target: Estrogen receptor beta (Homo sapiens) (UniProt Q92731); assay: qHTS assay to identify small molecule agonists of the estrogen receptor beta (ER-beta) signaling pathway (AID 1259377; active means well fitted activation curve with a large enough effect in the signal ratio in the repeat runs, not every such curve was filed as active; the % refers to the signal ratio)
Outline: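 A UAS-controlled beta-lactamase reporter in ER-beta-UAS-bla HEK293T cells reports receptor activation. Compounds act for 16 hr at 37C in 2% charcoal-stripped serum, and a FRET substrate is read by fluorescence after 2 hours.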

[13] = target: Estrogen receptor beta (Homo sapiens) (UniProt Q92731); assay: qHTS assay to identify small molecule antagonists of the estrogen receptor beta (ER-beta) signaling pathway (AID 1259378; active means well fitted inhibition curve with a large enough effect in the signal ratio in the repeat runs, not every such curve was filed as active; the % refers to the signal ratio; further: potency means the concentration at half of the fitted maximal effect)
Outline: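 ER-beta-UAS-bla HEK293T (GripTite) cells in 2% charcoal-stripped FBS medium were preincubated 6 hr at 37C, dosed with compound, then stimulated with 1 nM E2 (final) for 16 hr; beta-lactamase reporter read by B/G FRET fluorescence after 2 hr substrate loading.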

[14] = qHTS assay to identify small molecule antagonists of the estrogen receptor alpha (ER-alpha) signaling pathway using the BG1 cell line in the presence of 0.1 nM 17-beta-estradiol - cell viability counter screen (AID 1259241); further: nearly all actives have a fitted effect of over 40% in size; further: potency means the concentration at half of the fitted maximal effect
Outline: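 The cell line endogenously expresses full-length ER-alpha and carries four EREs driving luciferase. Cells are cultured 5 days hormone-free, treated 22 hr with compounds and 0.1 nM estradiol, then viability is read by fluorescence.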

[15] = qHTS assay to identify small molecule antagonists of the androgen receptor (AR) signaling pathway using the MDA cell line in the presence of 0.5 nM R1881 - cell viability counter screen (AID 1259242); further: nearly all actives have a fitted effect of over 45% in size; further: potency means the concentration at half of the fitted maximal effect
Outline: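 Concentration-response screen of compounds for toxicity in MDA-kb2 reporter cells: 16 hr at 37C with 0.5 nM R1881, endpoint live-cell protease fluorescence measured in the reporter wells.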

[16] = target: Androgen receptor (Homo sapiens) (UniProt P10275); assay: qHTS assay to identify small molecule antagonists of the androgen receptor (AR) signaling pathway using the MDA cell line in the presence of 0.5 nM R1881 (AID 1259243); further: nearly all actives have a fitted effect of over 50% in size
Outline: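 With R1881 held at 0.5 nM (final), compound effects on MMTV-luciferase expression in MDA-kb2 cells were scored by luminescence after a 16 hr, 37C incubation.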

[17] = qHTS assay to identify small molecule antagonists of the sonic hedgehog signaling (Shh) pathway - cell viability counter screen (AID 1259367); further: nearly all actives have a fitted effect of over 55% in size; further: potency means the concentration at half of the fitted maximal effect
Outline: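 Cytotoxicity was assessed in parallel with Shh reporter activity by measuring live-cell protease fluorescence (CellTiter-Fluor) in NIH/3T3 cells stably carrying Gli1-Luc, treated with compound under conditioned medium stimulation for 23 hr plus 1 hr reagent incubation.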

[18] = qHTS assay to identify small molecule agonists of the androgen receptor (AR) signaling pathway in the presence of an antagonist - cell viability counter screen (AID 1259379); further: nearly all actives have a fitted effect of over 25% in size; further: potency means the concentration at half of the fitted maximal effect
Outline: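 MDA-kb2 viability measured by CellTiter-Fluor fluorescence in the same wells as the luciferase signal; nilutamide 3.0uM final; 15-point compound titration; 16 hr at 37C.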

[19] = qHTS RealTime-Glo MT Cell Viability Assay in HEK293 cells - 24 hour (AID 1224886); further: nearly all actives have a fitted effect of over 50% in size; further: potency means the concentration at half of the fitted maximal effect
Outline: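 Tox21 10K qHTS, HEK293, 600 cells/well, RealTime-Glo reagent co-dispensed with cells; 5 h preincubation, compound by pintool, 37 C, luminescence at 0–40 h.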

Measured: Potency

Chain of Estrogen receptor beta (Homo sapiens) (Q92731 whole entry, looked up): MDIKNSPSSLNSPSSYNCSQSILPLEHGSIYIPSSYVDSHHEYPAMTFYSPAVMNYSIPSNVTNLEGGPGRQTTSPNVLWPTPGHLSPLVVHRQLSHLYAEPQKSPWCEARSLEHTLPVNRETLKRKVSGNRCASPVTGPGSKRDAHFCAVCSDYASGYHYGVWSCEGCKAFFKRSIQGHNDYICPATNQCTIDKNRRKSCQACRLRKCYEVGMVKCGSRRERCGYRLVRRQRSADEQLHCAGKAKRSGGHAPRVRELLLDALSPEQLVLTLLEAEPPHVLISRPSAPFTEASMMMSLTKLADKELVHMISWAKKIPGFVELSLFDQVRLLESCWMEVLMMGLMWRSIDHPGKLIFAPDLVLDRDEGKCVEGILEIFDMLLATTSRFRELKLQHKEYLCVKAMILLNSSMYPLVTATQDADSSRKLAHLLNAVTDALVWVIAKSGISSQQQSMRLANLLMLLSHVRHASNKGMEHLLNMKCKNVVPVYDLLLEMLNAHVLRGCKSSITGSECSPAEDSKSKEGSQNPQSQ
Chain of Estrogen receptor (Homo sapiens) (P03372 whole entry, looked up): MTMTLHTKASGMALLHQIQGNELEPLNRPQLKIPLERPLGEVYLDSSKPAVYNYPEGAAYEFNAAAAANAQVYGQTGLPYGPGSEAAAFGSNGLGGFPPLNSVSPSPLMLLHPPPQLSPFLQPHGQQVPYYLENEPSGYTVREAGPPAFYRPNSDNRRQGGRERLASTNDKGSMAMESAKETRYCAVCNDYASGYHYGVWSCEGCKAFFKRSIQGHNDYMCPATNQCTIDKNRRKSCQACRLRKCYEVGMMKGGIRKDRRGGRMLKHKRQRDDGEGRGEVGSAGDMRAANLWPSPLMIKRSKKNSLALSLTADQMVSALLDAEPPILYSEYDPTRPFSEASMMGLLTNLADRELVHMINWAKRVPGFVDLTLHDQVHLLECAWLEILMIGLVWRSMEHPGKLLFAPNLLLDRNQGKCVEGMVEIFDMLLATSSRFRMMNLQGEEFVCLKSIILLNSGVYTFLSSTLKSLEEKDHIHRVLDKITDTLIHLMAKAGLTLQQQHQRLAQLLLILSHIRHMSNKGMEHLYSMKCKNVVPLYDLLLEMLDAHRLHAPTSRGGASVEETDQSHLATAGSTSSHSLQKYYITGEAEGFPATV
Chain of Androgen receptor (Homo sapiens) (P10275 whole entry, looked up): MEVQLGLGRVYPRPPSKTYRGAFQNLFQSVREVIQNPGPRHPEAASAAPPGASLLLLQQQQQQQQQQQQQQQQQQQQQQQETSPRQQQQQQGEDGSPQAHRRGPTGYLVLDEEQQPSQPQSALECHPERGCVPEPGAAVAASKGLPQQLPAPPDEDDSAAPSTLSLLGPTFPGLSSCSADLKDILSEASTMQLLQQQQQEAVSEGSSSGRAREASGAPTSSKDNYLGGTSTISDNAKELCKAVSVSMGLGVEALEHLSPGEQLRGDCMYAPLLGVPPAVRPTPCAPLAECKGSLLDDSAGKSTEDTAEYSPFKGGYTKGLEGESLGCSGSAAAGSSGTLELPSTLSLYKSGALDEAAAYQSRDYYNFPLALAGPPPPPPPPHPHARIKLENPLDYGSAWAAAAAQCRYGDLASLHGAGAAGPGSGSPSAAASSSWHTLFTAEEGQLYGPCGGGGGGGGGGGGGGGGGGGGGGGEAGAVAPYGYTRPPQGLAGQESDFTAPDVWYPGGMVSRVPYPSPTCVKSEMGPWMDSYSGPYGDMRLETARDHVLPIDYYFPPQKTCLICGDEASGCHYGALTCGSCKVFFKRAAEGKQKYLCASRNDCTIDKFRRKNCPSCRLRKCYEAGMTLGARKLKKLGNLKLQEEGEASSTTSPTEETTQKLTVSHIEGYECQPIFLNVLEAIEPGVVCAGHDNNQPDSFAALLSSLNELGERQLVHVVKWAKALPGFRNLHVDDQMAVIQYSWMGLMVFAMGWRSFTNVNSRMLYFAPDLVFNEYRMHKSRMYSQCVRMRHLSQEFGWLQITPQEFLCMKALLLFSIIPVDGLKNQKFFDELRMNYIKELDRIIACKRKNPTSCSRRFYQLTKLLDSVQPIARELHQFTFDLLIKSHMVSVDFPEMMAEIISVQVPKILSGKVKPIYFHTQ

CC(=O)NC[C@H]1CN(c2ccc(N3CCOCC3)c(F)c2)C(=O)O1
inactive: [1]

O=C(CCN1CCC(c2ccccc2)C1)c1ccc2c(c1)OCCO2 (configuration not stated)
inactive: [2] | [3] | [4] | [5] | [6] | [1] | [7] | [8] | [10] | [12] | [13]
active: [9] 33.5 µM | [11] 18.8 µM

C1=CCCC1
inactive: [4] | [5] | [14] | [15] | [16] | [6] | [7] | [8] | [9] | [17] | [11] | [18]

Cc1ccc(C2OC[C@@H]3OC(c4ccc(C)cc4)O[C@H]([C@H](O)CO)[C@@H]3O2)cc1 (some centres not stated)
inactive: [4] | [5] | [14] | [15] | [16] | [6] | [7] | [8] | [9] | [17] | [10] | [11]

CCCCCCCCOC(=O)c1cc(O)c(O)c(O)c1
active: [19] 11 µM | [2] 5.49 µM | [6] 24.3 µM | [9] 24.3 µM | [11] 2.17 µM | [13] 15.4 µM | [18] 17.2 µM
inactive: [4] | [7] | [8] | [10]

NC(N)=NCc1cccc(I)c1
inactive: [1]

COc1ccc(OC)c(N=Nc2c(O)ccc3ccccc23)c1
active: [14] 9.69 µM | [15] 24.3 µM | [7] 27.3 µM | [8] 24.3 µM | [9] 13.7 µM | [17] 13.7 µM | [18] 24.3 µM
inactive: [3] | [4] | [5] | [10] | [12] | [13]

CS(=O)(=O)c1ccc([C@@H](O)[C@@H](COC(=O)CN)NC(=O)C(Cl)Cl)cc1
inactive: [1]

c1ccc2occc2c1
inactive: [19] | [4] | [5] | [15] | [1] | [7] | [8] | [9] | [17] | [10]
active: [6] 68.6 µM

CCN(CC)c1ccc(C=O)cc1
inactive: [3] | [4] | [5] | [14] | [15] | [6] | [8] | [9] | [17] | [10] | [11] | [13]

CC(C)(c1ccc(Oc2ccc(N)cc2)cc1)c1ccc(Oc2ccc(N)cc2)cc1
inactive: [3] | [4] | [5] | [14] | [7] | [8] | [9] | [17]
active: [6] 61.1 µM | [18] 54.5 µM
